Measured values reported in PubChem BioAssay (NCATS).
Results filed as inconclusive are left out. Entries that show only a call come without a potency. Activity calls are given as the source filed them. Unless noted, calls come from the whole dose curve.

Key:
[1] = target: Glucocorticoid receptor (Homo sapiens) (UniProt P04150); assay: qHTS assay for small molecule antagonists of glucocorticoid receptor signaling (AID 588533; active = well fitted inhibition curve with a large enough effect in the signal ratio, with a control signal flat, not every such curve was filed as active; the % refers to the signal ratio;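 note: cells stimulated with 2 nM dexamethasone as agonist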)
Glucocorticoid receptor (Homo sapiens), sequence (P04150 whole entry, looked up): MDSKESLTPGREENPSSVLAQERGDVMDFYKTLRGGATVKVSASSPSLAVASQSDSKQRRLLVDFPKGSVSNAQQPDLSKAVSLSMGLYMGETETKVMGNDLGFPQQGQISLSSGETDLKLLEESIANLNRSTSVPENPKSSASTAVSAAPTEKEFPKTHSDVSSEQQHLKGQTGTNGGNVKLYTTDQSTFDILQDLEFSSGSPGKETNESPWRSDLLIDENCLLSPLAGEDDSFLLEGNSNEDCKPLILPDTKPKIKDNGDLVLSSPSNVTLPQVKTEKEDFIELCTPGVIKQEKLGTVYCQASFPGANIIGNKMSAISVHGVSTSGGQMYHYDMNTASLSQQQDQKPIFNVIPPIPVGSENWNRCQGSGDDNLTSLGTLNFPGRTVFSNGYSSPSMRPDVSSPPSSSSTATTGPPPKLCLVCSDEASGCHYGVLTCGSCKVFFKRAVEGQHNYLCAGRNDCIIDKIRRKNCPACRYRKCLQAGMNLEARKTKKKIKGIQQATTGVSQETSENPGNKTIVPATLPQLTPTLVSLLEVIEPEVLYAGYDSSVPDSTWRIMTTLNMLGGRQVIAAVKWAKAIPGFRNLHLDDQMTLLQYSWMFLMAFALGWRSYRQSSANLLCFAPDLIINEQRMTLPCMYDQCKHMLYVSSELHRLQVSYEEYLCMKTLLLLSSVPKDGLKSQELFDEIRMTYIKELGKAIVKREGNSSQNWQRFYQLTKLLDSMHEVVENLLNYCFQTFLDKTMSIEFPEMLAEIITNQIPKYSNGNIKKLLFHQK
Procedure, shortened: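 Antagonist-mode qHTS: compound titrations added to GRE-bla HeLa cells, then dexamethasone 2 nM final; 18 h, 37 C. CCF4 FRET fluorescence normalized to dexamethasone and DMSO; IC50 from Hill fit.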

[2] = qHTS assay for small molecule antagonists of peroxisome proliferator-activated receptor delta signaling (AID 588535; active = well fitted inhibition curve with a large enough effect in the signal ratio, with a control signal flat, not every such curve was filed as active; the % refers to the signal ratio;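 for max response: cells co-treated with a PPAR-delta agonist as stimulator during compound exposure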); settings: HEK293T PPARd-UAS-bla, beta-lactamase FRET ratio, 18 h; 460 nm channel
Procedure, shortened: (§1)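 Reporter: UAS-bla under PPAR-delta response element, HEK293T host. Medium: 2% charcoal/dextran FBS. Dosing: titration, 18 hrs, 37 C. Detection: CCF4, 2 hrs RT, 405 ex/460 and 530 em.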

[3] = target: Peroxisome proliferator-activated receptor gamma (Homo sapiens) (UniProt P37231); assay: qHTS assay for small molecule agonists of peroxisome proliferator-activated receptor gamma signaling (AID 588536; active = well fitted curve in the direction sought with a large enough effect in the signal ratio, with a control signal flat, not every such curve was filed as active; the % refers to the signal ratio)
Peroxisome proliferator-activated receptor gamma (Homo sapiens), sequence (P37231 whole entry, looked up): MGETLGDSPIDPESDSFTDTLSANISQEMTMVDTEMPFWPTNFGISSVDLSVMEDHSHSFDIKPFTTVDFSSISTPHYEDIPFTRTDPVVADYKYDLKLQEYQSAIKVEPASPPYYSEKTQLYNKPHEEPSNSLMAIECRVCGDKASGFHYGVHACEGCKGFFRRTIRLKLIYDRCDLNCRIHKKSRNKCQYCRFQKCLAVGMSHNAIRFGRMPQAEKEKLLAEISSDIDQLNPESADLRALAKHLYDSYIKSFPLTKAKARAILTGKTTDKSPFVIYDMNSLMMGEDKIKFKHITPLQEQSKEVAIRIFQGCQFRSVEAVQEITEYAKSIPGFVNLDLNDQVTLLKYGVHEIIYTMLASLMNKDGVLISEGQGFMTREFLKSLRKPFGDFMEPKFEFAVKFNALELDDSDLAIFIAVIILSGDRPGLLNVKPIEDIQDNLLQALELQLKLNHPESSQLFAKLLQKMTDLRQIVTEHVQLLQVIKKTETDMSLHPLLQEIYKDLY
Procedure, shortened: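 Ratiometric blue/green fluorescence (405 nm excitation; 460 and 530 nm emission) from CCF4-loaded HEK293 reporter cells serves as signal. Exposure to test compounds lasts 16 h at 37 C in medium containing 1% charcoal/dextran-treated serum.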

[4] = target: Vitamin D3 receptor (Homo sapiens) (UniProt P11473); assay: qHTS assay for small molecule antagonists of vitamin D receptor signaling (AID 588541);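 note: receptor activated by calcitriol during compound treatment; series mostly up to about 77 µM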
Vitamin D3 receptor (Homo sapiens), sequence (P11473 whole entry, looked up): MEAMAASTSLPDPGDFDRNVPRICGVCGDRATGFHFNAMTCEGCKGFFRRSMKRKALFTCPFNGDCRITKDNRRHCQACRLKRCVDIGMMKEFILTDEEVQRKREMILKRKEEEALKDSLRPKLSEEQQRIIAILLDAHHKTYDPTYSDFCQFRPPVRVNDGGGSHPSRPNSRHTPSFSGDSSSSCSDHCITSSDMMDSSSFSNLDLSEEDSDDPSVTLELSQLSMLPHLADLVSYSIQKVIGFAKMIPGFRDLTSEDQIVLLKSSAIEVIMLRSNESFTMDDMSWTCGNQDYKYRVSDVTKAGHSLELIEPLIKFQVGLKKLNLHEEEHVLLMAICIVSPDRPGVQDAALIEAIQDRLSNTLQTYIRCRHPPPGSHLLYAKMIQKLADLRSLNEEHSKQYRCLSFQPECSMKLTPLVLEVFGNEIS
Procedure, shortened: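 VDR-UAS-bla HEK293T cells (2000/well, 2% charcoal-stripped FBS) were treated with titrated compounds plus 1-alpha,25-dihydroxyvitamin D3 (50 nM or 3 nM final) for 16 h at 37 C. CCF4 beta-lactamase fluorescence was read; Hill fits gave IC50.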

[5] = qHTS assay for small molecule agonists of retinoid X receptor alpha signaling (AID 588544); settings: HEK293T RXRa-UAS-bla, beta-lactamase reporter, 18 h; 530 nm emission
[6] = target: Retinoic acid receptor RXR-alpha (Homo sapiens) (UniProt P19793); assay: as above
Retinoic acid receptor RXR-alpha (Homo sapiens), sequence (P19793 whole entry, looked up): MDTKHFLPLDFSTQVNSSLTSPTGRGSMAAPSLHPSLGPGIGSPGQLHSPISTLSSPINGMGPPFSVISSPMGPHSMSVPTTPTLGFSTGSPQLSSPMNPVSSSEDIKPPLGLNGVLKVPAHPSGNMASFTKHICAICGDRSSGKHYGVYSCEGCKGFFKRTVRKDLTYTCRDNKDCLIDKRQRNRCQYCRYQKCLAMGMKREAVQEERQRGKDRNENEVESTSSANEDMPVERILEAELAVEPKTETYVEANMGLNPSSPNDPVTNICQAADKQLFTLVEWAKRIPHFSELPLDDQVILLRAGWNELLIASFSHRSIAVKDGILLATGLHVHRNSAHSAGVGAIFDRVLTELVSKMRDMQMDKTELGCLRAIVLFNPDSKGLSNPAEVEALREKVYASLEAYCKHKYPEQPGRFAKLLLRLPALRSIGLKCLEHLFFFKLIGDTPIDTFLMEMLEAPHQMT

[7] = target: Thyroid hormone receptor beta (Homo sapiens) (UniProt P10828); assay: qHTS assay for small molecule agonists of thyroid hormone receptor beta signaling (AID 588545)
Thyroid hormone receptor beta (Homo sapiens), sequence (P10828 whole entry, looked up): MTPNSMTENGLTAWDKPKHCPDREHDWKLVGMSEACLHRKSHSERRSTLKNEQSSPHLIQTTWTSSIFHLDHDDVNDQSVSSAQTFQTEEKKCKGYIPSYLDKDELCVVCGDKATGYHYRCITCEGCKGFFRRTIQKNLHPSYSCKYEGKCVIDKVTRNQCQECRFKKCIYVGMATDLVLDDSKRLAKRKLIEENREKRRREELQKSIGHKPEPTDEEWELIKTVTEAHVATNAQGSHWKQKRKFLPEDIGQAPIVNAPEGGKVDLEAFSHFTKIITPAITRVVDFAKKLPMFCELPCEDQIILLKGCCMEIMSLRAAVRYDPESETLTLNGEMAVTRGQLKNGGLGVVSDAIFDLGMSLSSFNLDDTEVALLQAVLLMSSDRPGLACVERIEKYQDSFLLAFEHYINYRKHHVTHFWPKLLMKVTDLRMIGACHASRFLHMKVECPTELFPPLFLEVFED
Procedure, shortened: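 TR-UAS-bla-GripTite HEK 293 cells in medium with 2% charcoal/dextran FBS, 0.1 mM NEAA and 1 mM sodium pyruvate were treated with titrated compounds for 18 hrs at 37 C. Beta-lactamase reporter was read with CCF4 dye (ex 405, em 460/530 nm); EC50 from Hill fits.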

[8] = qHTS assay for small molecule antagonists of retinoid X receptor alpha signaling (AID 588546; active = well fitted inhibition curve with a large enough effect in the signal ratio, with a control signal flat, not every such curve was filed as active; the % refers to the signal ratio;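 note: cells stimulated with 9-cis-retinoic acid as agonist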); settings: HEK293T RXRa-UAS-bla, beta-lactamase ratio, antagonist mode; measured here: W530 green channel, cytotoxicity proxy
Procedure, shortened: (§2)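 Beta-lactamase reporter inhibition, read as CCF4 fluorescence ratio (ex 405, em 460/530 nm) after 2 h at RT. HEK293T UAS-bla cells, 2500/well, were stimulated with 9-cis-RA at 500 or 100 nM final alongside test compound for 18 h at 37 C.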

[9] = target: Retinoic acid receptor RXR-alpha (Homo sapiens) (UniProt P19793); assay: as above; settings: HEK293T RXRa-UAS-bla, beta-lactamase ratio, antagonist mode
Procedure, shortened: as §2

[10] = target: Thyroid hormone receptor beta (Homo sapiens) (UniProt P10828); assay: qHTS assay for small molecule antagonists of thyroid hormone receptor beta signaling (AID 588547; active = well fitted inhibition curve with a large enough effect in the signal ratio, with a control signal flat, not every such curve was filed as active; the % refers to the signal ratio;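 note: cells stimulated with 0.4 nM T3 agonist during compound exposure; series mostly up to about 77 µM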); settings: TR-UAS-bla HEK293, beta-lactamase ratio, antagonist mode, 18 h
Procedure, shortened: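 TR-UAS-bla GripTite HEK293 cells in 2% charcoal/dextran FBS medium were preincubated 4 h at 37 C, given compound (0.59 nM to 92 uM) plus 0.4 nM T3 (final) for 18 h, then CCF4 for 2 h at RT; Hill fit gave IC50.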

[11] = target: Voltage-gated inwardly rectifying potassium channel KCNH2 (Homo sapiens) (UniProt Q12809); assay: qHTS Assay for Small Molecule Inhibitors of the Human hERG Channel Activity (AID 588834; active = well fitted inhibition curve with a large enough effect;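 note: top concentration of the series differs between compounds; lower thallium flux fluorescence means stronger hERG block; nearly all actives have a fitted effect of over 50% in size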)
Voltage-gated inwardly rectifying potassium channel KCNH2 (Homo sapiens), sequence (Q12809 whole entry, looked up): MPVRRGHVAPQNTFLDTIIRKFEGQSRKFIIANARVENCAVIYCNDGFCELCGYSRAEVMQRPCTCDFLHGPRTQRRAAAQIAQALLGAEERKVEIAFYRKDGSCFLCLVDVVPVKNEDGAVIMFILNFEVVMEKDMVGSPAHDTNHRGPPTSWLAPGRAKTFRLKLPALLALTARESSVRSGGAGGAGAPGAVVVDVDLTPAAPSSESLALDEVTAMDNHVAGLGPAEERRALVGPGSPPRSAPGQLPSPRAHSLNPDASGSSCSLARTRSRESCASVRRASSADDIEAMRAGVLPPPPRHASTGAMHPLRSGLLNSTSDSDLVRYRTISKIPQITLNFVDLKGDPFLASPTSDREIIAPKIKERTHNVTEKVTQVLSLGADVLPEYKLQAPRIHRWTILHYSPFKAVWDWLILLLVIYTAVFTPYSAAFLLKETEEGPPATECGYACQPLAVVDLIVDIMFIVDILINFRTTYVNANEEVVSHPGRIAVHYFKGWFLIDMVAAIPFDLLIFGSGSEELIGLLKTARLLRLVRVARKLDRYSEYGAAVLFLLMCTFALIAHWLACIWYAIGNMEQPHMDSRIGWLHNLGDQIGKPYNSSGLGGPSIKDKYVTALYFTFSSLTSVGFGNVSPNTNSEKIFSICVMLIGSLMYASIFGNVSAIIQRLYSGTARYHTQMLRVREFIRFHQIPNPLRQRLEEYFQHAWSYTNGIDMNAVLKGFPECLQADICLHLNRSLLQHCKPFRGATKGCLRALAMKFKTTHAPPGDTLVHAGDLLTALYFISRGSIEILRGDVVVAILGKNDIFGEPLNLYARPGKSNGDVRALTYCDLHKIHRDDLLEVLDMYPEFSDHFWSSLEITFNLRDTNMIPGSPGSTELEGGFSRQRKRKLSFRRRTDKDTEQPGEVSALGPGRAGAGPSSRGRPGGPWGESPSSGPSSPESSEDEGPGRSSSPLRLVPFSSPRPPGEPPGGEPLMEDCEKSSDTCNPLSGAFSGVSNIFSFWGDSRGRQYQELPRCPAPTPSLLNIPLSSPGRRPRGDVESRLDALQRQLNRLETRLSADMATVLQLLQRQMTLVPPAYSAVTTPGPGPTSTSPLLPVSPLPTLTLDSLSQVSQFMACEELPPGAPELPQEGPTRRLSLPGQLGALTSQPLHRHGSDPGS
Procedure, shortened: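 U2OS cells transduced with hERG via BacMam (MOI ~100), plated 2000/well, loaded with FluxOR thallium dye, compound ~10 min, then stimulation buffer; fluorescence decrease read kinetically; AC50 from Hill fits.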

[12] = qHTS assay for small molecule activators of the nuclear factor-kappa B (NF-kB) signaling pathway (AID 651749; active = well fitted activation curve with a large enough effect in the signal ratio; the % refers to the signal ratio; note: series mostly up to about 77 µM); settings: NF-kB-bla ME-180 cells, beta-lactamase FRET ratio, 16 h; stronger effect = higher value
Procedure, shortened: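 Screening used 2,000 ME-180 reporter cells per well exposed to pinned compound (23 nL) or DMSO; after 16 hr at 37C, beta-lactamase expression under NF-kB control was assessed through FRET.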

[13] = target: Peroxisome proliferator-activated receptor delta (Homo sapiens) (UniProt Q03181); assay: qHTS assay for small molecule antagonists of peroxisome proliferator-activated receptor delta signaling (AID 588535);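 for max response: cells co-treated with a PPAR-delta agonist as stimulator during compound exposure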
Peroxisome proliferator-activated receptor delta (Homo sapiens), sequence (Q03181 whole entry, looked up): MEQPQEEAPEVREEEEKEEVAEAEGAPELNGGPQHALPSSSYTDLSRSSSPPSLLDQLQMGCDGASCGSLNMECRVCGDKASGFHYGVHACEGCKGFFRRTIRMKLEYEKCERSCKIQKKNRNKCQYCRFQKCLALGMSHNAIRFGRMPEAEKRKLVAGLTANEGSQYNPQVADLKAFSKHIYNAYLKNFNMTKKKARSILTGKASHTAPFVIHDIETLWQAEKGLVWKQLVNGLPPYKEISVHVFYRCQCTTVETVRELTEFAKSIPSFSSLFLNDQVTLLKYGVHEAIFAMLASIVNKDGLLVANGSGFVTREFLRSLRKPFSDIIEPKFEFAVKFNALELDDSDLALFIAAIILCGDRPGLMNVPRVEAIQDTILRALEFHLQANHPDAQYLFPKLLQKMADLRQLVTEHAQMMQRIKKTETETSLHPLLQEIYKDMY
Procedure, shortened: as §1

[14] = target: Peroxisome proliferator-activated receptor gamma (Homo sapiens) (UniProt P37231); assay: qHTS assay for small molecule antagonists of peroxisome proliferator-activated receptor gamma signaling (AID 588537; active = well fitted inhibition curve with a large enough effect in the signal ratio, with a control signal flat, not every such curve was filed as active; the % refers to the signal ratio;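 note: reporter cells co-stimulated with 50 nM rosiglitazone agonist during compound treatment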)
Procedure, shortened: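 We seeded GeneBLAzer HEK293 reporter cells at 3000 per well, allowed 6-6.5 h attachment at 37 C, then co-treated with test compound titrations and 50 nM rosiglitazone overnight (16 h). Inhibition was quantified from 460/530 nm emission ratios.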

[15] = qHTS assay for small molecule agonists of the antioxidant response element (ARE) signaling pathway (AID 651741; active = well fitted activation curve with a large enough effect in the signal ratio; the % refers to the signal ratio; note: potency is the fitted concentration of half-maximal effect)
Procedure, shortened: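 Compounds in DMSO are pinned onto HepG2 ARE-bla cells (2,000/well) that were preincubated 5 h; plates stay 16 h at 37 C, then beta-lactamase activity is detected with LiveBLAzer B/G substrate by fluorescence.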

[16] = qHTS assay for small molecule activators of the p53 signaling pathway (AID 651743; active = well fitted activation curve with a large enough effect in the signal ratio, not every such curve was filed as active; the % refers to the signal ratio; note: series mostly up to about 92 µM); settings: HCT-116 p53RE-bla, beta-lactamase FRET ratio, 16 h; stronger effect = higher value
Procedure, shortened: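 Cell-based beta-lactamase reporter (p53 response elements, HCT-116 background). After a 5-hour preincubation, cells received compound for 16 hours at 37 C; substrate development ran 2 hours at room temperature.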

[17] = target: Vitamin D3 receptor (Homo sapiens) (UniProt P11473); assay: qHTS assay for small molecule agonists of vitamin D receptor signaling (AID 588543)
Procedure, shortened: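 GeneBLAzer VDR-UAS-bla HEK293T cells in 2% charcoal-stripped FBS medium were dosed with compound titrations for 16 h at 37 °C; CCF4 β-lactamase readout (405 nm ex, 460/530 nm em). EC50 and efficacy from Hill fits, normalized to 50 nM calcitriol (100%) and DMSO (0%).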

[18] = target: Glucocorticoid receptor (Homo sapiens) (UniProt P04150); assay: qHTS assay for small molecule agonists of glucocorticoid receptor signaling (AID 588532; active = well fitted curve in the direction sought with a large enough effect in the signal ratio, with a control signal flat; the % refers to the signal ratio); settings: HeLa MMTV-bla, beta-lactamase ratio, agonist, 18 h; stronger effect = higher value; percent of dexamethasone control, DMSO zero
Procedure, shortened: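 Stimulation of a glucocorticoid response element-driven beta-lactamase gene was measured in HeLa cells. Responses were scaled between DMSO basal and 0.1 uM dexamethasone, then fitted for half-maximal stimulation.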

SMILES	outcome [1]	max response [2]	outcome [3]	outcome [4]	max response [5]	outcome [6]	outcome [7]	max response [8]	max response [9]	activity change % (negative = inhibition) [10]	Potency [11]	activation [12]	Potency [13]	outcome [14]	Potency [15]	activation [16]	outcome [17]	activation [18]
Nc1cccc(O)c1	inactive	11.9%	inactive	inactive	-4.39%	inactive	inactive	6.84%	1.85% (inactive)	-7.53% (inactive)	inactive	-1.16% (inactive)	–	–	–	–	–	–
O=Cc1c(Cl)cccc1Cl	inactive	-29.6%	inactive	inactive	3.02%	inactive	inactive	-5.87%	-1.18% (inactive)	-16.1% (inactive)	inactive	-0.578% (inactive)	inactive	inactive	inactive	-2.41% (inactive)	–	–
O=C(O)c1cccc(Cl)c1Cl	inactive	5.12%	inactive	inactive	-8.8%	inactive	–	-3.86%	-4.53% (inactive)	–	inactive	0.0203% (inactive)	–	inactive	inactive	-0.257% (inactive)	inactive	–
Cc1cccc2sc(N)nc12	inactive	24.8%	inactive	inactive	-1.76%	inactive	inactive	-5.71%	1.45% (inactive)	–	inactive	0.512% (inactive)	inactive	inactive	15 µM (active)	2.1% (inactive)	inactive	–
O=C(Cl)c1c(Cl)cccc1Cl	inactive	-5.79%	inactive	inactive	-8.14%	inactive	inactive	-4.7%	4.97% (inactive)	-15.6% (inactive)	inactive	–	inactive	–	inactive	–	inactive	–
Cc1cc(C2(c3cc(C)c(O)cc3C)OS(=O)(=O)c3ccccc32)c(C)cc1O	inactive	–	inactive	–	-3.17%	inactive	inactive	-12.4%	0.408% (inactive)	-15% (inactive)	inactive	–	–	–	–	-5.82% (inactive)	–	–
CC(=O)OC(C)=O	inactive	–	inactive	inactive	-0.73%	inactive	inactive	-8.16%	5.52% (inactive)	16.3% (inactive)	inactive	-1.18% (inactive)	–	inactive	inactive	1.52% (inactive)	–	–
CCNS(=O)(=O)c1ccc(C)cc1	inactive	8.52%	inactive	–	7.68%	inactive	–	0.888%	3.72% (inactive)	-4.68% (inactive)	–	–	inactive	–	inactive	-2.94% (inactive)	–	–
CCCCOCCOCCSC#N	inactive	34.7%	inactive	inactive	3.38%	inactive	–	-3.14%	5.89% (inactive)	–	–	0.862% (inactive)	inactive	–	inactive	-1.56% (inactive)	–	–
C=C(C)OC(C)=O	inactive	–	inactive	inactive	12.6%	inactive	–	12.2%	-11.4% (inactive)	24.9% (inactive)	inactive	-0.753% (inactive)	–	–	inactive	-0.827% (inactive)	–	–
Cc1ccc2nc(-c3ccc(N)cc3)sc2c1S(=O)(=O)O	–	–	–	inactive	–	–	–	-1.52%	30.6% (inactive)	–	inactive	–	–	inactive	42.2 µM (active)	18.6% (inactive)	–	22.8% (inactive)
C=CCn1c(=O)n(CC=C)c(=O)n(CC=C)c1=O	inactive	–	inactive	inactive	-13.5%	inactive	inactive	-12.4%	6.59% (inactive)	-0.231% (inactive)	inactive	–	–	–	–	0.0041% (inactive)	inactive	–
C=CC(=O)NC(C)C	inactive	-15.9%	inactive	inactive	-3.51%	inactive	inactive	5.01%	0.568% (inactive)	-0.537% (inactive)	inactive	0.588% (inactive)	–	–	–	-0.785% (inactive)	inactive	–
CCOC(=O)OCC	inactive	–	inactive	inactive	-14.7%	inactive	inactive	10.9%	-0.211% (inactive)	5.41% (inactive)	inactive	-0.0369% (inactive)	–	inactive	inactive	–	inactive	–
C/C(C=O)=C/c1ccccc1	inactive	-13.6%	inactive	inactive	-15.6%	inactive	inactive	2.35%	-7.56% (inactive)	-5.38% (inactive)	inactive	-1.45% (inactive)	inactive	inactive	–	–	inactive	–
ON=C1CCCCC1	inactive	-2.32%	inactive	inactive	-11.2%	inactive	inactive	5.82%	4.41% (inactive)	8.44% (inactive)	–	-0.0489% (inactive)	inactive	inactive	–	-1.24% (inactive)	–	–
Cc1cccc(C)c1	inactive	-14.1%	inactive	inactive	-8.44%	inactive	inactive	-8.63%	-1.87% (inactive)	21.6% (inactive)	inactive	–	inactive	inactive	–	–	inactive	–
